Over roughly 2,900 compounds, “NF-kB SEAP reporter activity, fold change vs agonist alone” has its median near 0.99; the highest 2% begin near 2.6. Many of the other results were omitted from the sample, so the highest values are more common in it than they were.
Tests used:
RAW-Dual [1] = experiment: NF-kB SEAP reporter activity, fold change vs agonist alone; higher = enhanced NF-kB activity; settings: library stock concentration (final ~1000-fold dilution): 10 mM
In short: (§1)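 RAW-Dual macrophages (50,000 cells/well in DMEM, 384-well plates) received 50 nL of library stock by pin tool, then a PRR agonist 1 h later, and were kept at 37 °C, 5% CO2. After 20 hours, supernatant was read for IRF by QuantiLuc luminescence and for NF-κB by QuantiBlue absorbance at 620 nm. Reporter activity is fold change over agonist-alone wells. Cytotoxic wells had IncuCyte confluency below 70% of agonist controls in both mask sets.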

RAW-Dual [2] = experiment: NF-kB SEAP reporter activity, fold change vs agonist alone; cytotoxicity flag (confluency mask): not cytotoxic; higher = enhanced NF-kB activity
In short: as §1

RAW-Dual [3] = experiment: NF-kB SEAP reporter activity, fold change vs agonist alone; cytotoxicity flag (confluency mask): cytotoxic (confluency <70% of control); higher = enhanced NF-kB activity
In short: as §1

[4] = cytotoxicity flag (confluency mask): not cytotoxic, agonist: MPLA (TLR4) […]
[5] = agonist: ODN 1826 (TLR9) 0.5 ug/mL
[6] = agonist: Pam2CSK4 (TLR2/6) 0.1 ug/mL
[7] = agonist: Pam3CSK4 (TLR2/1) 0.1 ug/mL
[8] = cytotoxicity flag (confluency mask): not cytotoxic, agonist: Imiquimod (TLR7) […]

With `NC(=O)c1ccccn1` the “NF-kB SEAP reporter activity” value (RAW-Dual [1]; [4]) was 1.08.
`C=C1CC23CCC4C(C)(C(=O)O)CCCC4(C)C2CCC1C3` (centres undefined) (library stock concentration (final ~1000-fold dilution): 10 mM) was tested, and the “NF-kB SEAP reporter activity” value (RAW-Dual [2]; agonist: LPS (TLR4) 0.1 ug/mL) was 0.821, the “NF-kB SEAP reporter activity” value (RAW-Dual [2]; [5]) was 0.749 and the “NF-kB SEAP reporter activity” value (RAW-Dual [2]; [6]) was 0.65. For the same molecule, the “NF-kB SEAP reporter activity” value (RAW-Dual [2]; [7]) was 0.646.
For `C=C1CC23CCC4C(C)(C(=O)O)CCCC4(C)C2CCC1C3` (centres undefined), the “NF-kB SEAP reporter activity” value (RAW-Dual [1]; [8]) was 0.739 and the “NF-kB SEAP reporter activity” value (RAW-Dual [1]; [4]) was 0.753.
For `COc1ccc(CCCOC(Cn2ccnc2)c2ccc(OC)cc2)cc1.Cl` (centres undefined) (library stock concentration (final ~1000-fold dilution): 10 mM), the “NF-kB SEAP reporter activity” value (RAW-Dual [2]; agonist: LPS (TLR4) 0.1 ug/mL) was 0.82, the “NF-kB SEAP reporter activity” value (RAW-Dual [2]; [5]) was 0.588 and the “NF-kB SEAP reporter activity” value (RAW-Dual [2]; [6]) was 0.572. For the same molecule, the “NF-kB SEAP reporter activity” value (RAW-Dual [2]; [7]) was 0.84.
`COc1ccc(CCCOC(Cn2ccnc2)c2ccc(OC)cc2)cc1.Cl` (centres undefined) was tested, and the “NF-kB SEAP reporter activity” value (RAW-Dual [1]; [8]) was 0.901 and the “NF-kB SEAP reporter activity” value (RAW-Dual [1]; [4]) was 1.28.
With `Cl.Cn1cc(C(=O)Nc2ccc3c(c2)OCCO3)c2ccccc2c1=O` (library stock concentration (final ~1000-fold dilution): 10 mM) the “NF-kB SEAP reporter activity” value (RAW-Dual [2]; agonist: LPS (TLR4) 0.1 ug/mL) was 2.21, the “NF-kB SEAP reporter activity” value (RAW-Dual [2]; [5]) was 1.48 and the “NF-kB SEAP reporter activity” value (RAW-Dual [2]; [6]) was 1.09. The “NF-kB SEAP reporter activity” value (RAW-Dual [2]; [7]) was 1.29.
`Cl.Cn1cc(C(=O)Nc2ccc3c(c2)OCCO3)c2ccccc2c1=O` was tested, and the “NF-kB SEAP reporter activity” value (RAW-Dual [1]; [8]) was 1.2 and the “NF-kB SEAP reporter activity” value (RAW-Dual [1]; [4]) was 1.41.
In the case of `CC(C)(C)CC1NC(C(=O)NC2CCC(O)CC2)C(c2cccc(Cl)c2F)C12C(=O)Nc1cc(Cl)ccc12` (centres undefined), the “NF-kB SEAP reporter activity” value (RAW-Dual [1]; cytotoxicity flag (confluency mask): cytotoxic (confluency <70% of control), agonist: Imiquimod (TLR7) […]) is reported as 1.55 and the “NF-kB SEAP reporter activity” value (RAW-Dual [1]; cytotoxicity flag (confluency mask): cytotoxic (confluency <70% of control), agonist: MPLA (TLR4) […]) is reported as 2.25.
For `CC(C)(C)CC1NC(C(=O)NC2CCC(O)CC2)C(c2cccc(Cl)c2F)C12C(=O)Nc1cc(Cl)ccc12` (centres undefined) (library stock concentration (final ~1000-fold dilution): 10 mM), the “NF-kB SEAP reporter activity” value (RAW-Dual [3]; agonist: LPS (TLR4) 0.1 ug/mL) was 3.05, the “NF-kB SEAP reporter activity” value (RAW-Dual [3]; [5]) was 2.82 and the “NF-kB SEAP reporter activity” value (RAW-Dual [3]; [6]) was 0.884. The “NF-kB SEAP reporter activity” value (RAW-Dual [3]; [7]) was 1.21.
`COc1cc(C(=O)O)ccc1NC(=O)C1NC(CC(C)(C)C)C(C#N)(c2ccc(Cl)cc2F)C1c1cccc(Cl)c1F` (centres undefined) (library stock concentration (final ~1000-fold dilution): 10 mM) was tested, and the “NF-kB SEAP reporter activity” value (RAW-Dual [2]; agonist: LPS (TLR4) 0.1 ug/mL) was 0.272, the “NF-kB SEAP reporter activity” value (RAW-Dual [2]; [5]) was 0.436 and the “NF-kB SEAP reporter activity” value (RAW-Dual [2]; [6]) was 0.145. For the same molecule, the “NF-kB SEAP reporter activity” value (RAW-Dual [2]; [7]) was 0.285.
`COc1cc(C(=O)O)ccc1NC(=O)C1NC(CC(C)(C)C)C(C#N)(c2ccc(Cl)cc2F)C1c1cccc(Cl)c1F` (centres undefined) was tested, and the “NF-kB SEAP reporter activity” value (RAW-Dual [1]; [8]) was 0.74 and the “NF-kB SEAP reporter activity” value (RAW-Dual [1]; [4]) was 0.697.
With `CC(=O)OC1(C(C)=O)CCC2C3C=C(Cl)C4=CC(=O)C5CC5C4(C)C3CCC21C` (centres undefined) (library stock concentration (final ~1000-fold dilution): 10 mM) the “NF-kB SEAP reporter activity” value (RAW-Dual [2]; agonist: LPS (TLR4) 0.1 ug/mL) was 1.2, the “NF-kB SEAP reporter activity” value (RAW-Dual [2]; [5]) was 1.01 and the “NF-kB SEAP reporter activity” value (RAW-Dual [2]; [6]) was 0.777. For the same molecule, the “NF-kB SEAP reporter activity” value (RAW-Dual [2]; [7]) was 1.08.
With `CC(=O)OC1(C(C)=O)CCC2C3C=C(Cl)C4=CC(=O)C5CC5C4(C)C3CCC21C` (centres undefined) the “NF-kB SEAP reporter activity” value (RAW-Dual [1]; [8]) was 1.26 and the “NF-kB SEAP reporter activity” value (RAW-Dual [1]; [4]) was 1.21.
In the case of `CC1CCC2C(C)C(OC(=O)CCC(=O)O)OC3OC4(C)CCC1C32OO4` (centres undefined) (library stock concentration (final ~1000-fold dilution): 10 mM), the “NF-kB SEAP reporter activity” value (RAW-Dual [2]; agonist: LPS (TLR4) 0.1 ug/mL) is reported as 5.12, the “NF-kB SEAP reporter activity” value (RAW-Dual [2]; [5]) is reported as 1.67 and the “NF-kB SEAP reporter activity” value (RAW-Dual [2]; [6]) is reported as 1.02. The “NF-kB SEAP reporter activity” value (RAW-Dual [2]; [7]) was 1.44.
With `CC1CCC2C(C)C(OC(=O)CCC(=O)O)OC3OC4(C)CCC1C32OO4` (centres undefined) the “NF-kB SEAP reporter activity” value (RAW-Dual [1]; [8]) was 1.84 and the “NF-kB SEAP reporter activity” value (RAW-Dual [1]; [4]) was 2.5.
For `C[C@H]1[C@@H](O)O[C@@H]2OC3(C)CC[C@H]4[C@H](C)CC[C@@H]1[C@@]24OO3` (library stock concentration (final ~1000-fold dilution): 10 mM), the “NF-kB SEAP reporter activity” value (RAW-Dual [2]; agonist: LPS (TLR4) 0.1 ug/mL) was 3.41, the “NF-kB SEAP reporter activity” value (RAW-Dual [2]; [5]) was 1.13 and the “NF-kB SEAP reporter activity” value (RAW-Dual [2]; [6]) was 1.1. For the same molecule, the “NF-kB SEAP reporter activity” value (RAW-Dual [2]; [7]) was 0.848.
For `C[C@H]1[C@@H](O)O[C@@H]2OC3(C)CC[C@H]4[C@H](C)CC[C@@H]1[C@@]24OO3`, the “NF-kB SEAP reporter activity” value (RAW-Dual [1]; [8]) was 1.32 and the “NF-kB SEAP reporter activity” value (RAW-Dual [1]; [4]) was 1.97.

Reference: the supplement of paper PMC10037445
